Where “and” joins values, the source holds several entries; their conditions need not be identical. Identical values can stand only once. Results filed as inconclusive are left out. Unmarked numbers belong to inactive results. Calls of active or inactive are those of the source. Calls come from the whole dose curve; as a rule, active = well fitted cell-killing curve with a large enough effect; inconclusive = small, poorly fitted or top-dose-only effect; inactive = no such curve, though single readings can be large or run the other way.
assay: qHTS of pediatric cancer cell lines to identify multiple opportunities for drug repurposing: Confirmatory screen for TC32 cells (AID 1347118); settings: TC32 Ewing sarcoma cells viability qHTS; series mostly up to 45.9 µM; activity change, negative = cytotoxicity: at the top concentration;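 note: cells exposed to compound for 48 h before the read; nearly all actives have a fitted effect of over 65% in size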
From the text: Drug repurposing or repositioning has been offered as a strategy for drug development in oncology programs. This approach has special potential for childhood cancers and other rare or orphan diseases, where the expected return on new drug development has been a disincentive to pharmaceuticals.
In this project we exploit the poly-pharmacology of drugs to discover new indications via phenotypic screening of a panel of 19 well-characterized cell lines derived from solid tumors seen in children and adolescents. The goal is to identify approved drugs with previously unrecognized anticancer properties that has the potential to reveal new mechanisms and biological processes involved in carcinogenesis or drug resistance. We employed a titration-based paradigm (quantitative high-throughput screening or qHTS), where all compounds were tested at multiple concentrations for their effect on cell viability. Concentration-response curves (CRCs) were derived directly from the primary screen, and both potency and efficacy values were used to identify compounds with robust bioactivity profiles. We screened the NIH Chemical Genomics Center (NCGC) Pharmaceutical Collection (NPC) and Mechanism Interrogation Plate (MIPE) small molecule collections of approved and investigational compounds against these cell lines; and measured metabolically active cells after 48 hours of compound treatment as a proxy for cell viability.
Assay Submitter: Nathalia J. Martinez, National Center for Advancing Translational Sciences, National Institutes of Health, Rockville, MD, USA; email: natalia.martinez@nih.gov
[1] Shen, M et al. Quantitative high-throughput phenotypic screening of pediatric cancer cell lines identifies multiple opportunities for drug repurposing. Oncotarget 2017 Dec 19;9(4):4758-4772. PMID 29435139.
The cells were obtained from University of North Carolina (UNC), Pediatric Preclinical Testing Program (PPT), and Coriell Institute (CI).
qHTS cell viability assay:
Cells were assayed in growth media at a density of 500-1,000 cells/well. Five microliters of cells were dispensed into 1,536-well, white, solid-bottom, TC-treated plates (Greiner Bio One) using a multidrop dispenser and incubated at 37 degrees C, 5% CO2, under a humidified atmosphere for 5 hours. Twenty-three nanoliters of compounds and controls (neutral control DMSO or positive control bortezomib at final concentration of 2.3 uM) were subsequently transferred by Kalypsys pintool. For primary screens, the MIPE collection was tested at 11-point dilutions (final concentrations range from 0.78 nM to 46 µM) and the NPC collection at 8-point dilutions (final concentrations range from 0.59 nM to 46 µM). Compounds tested in follow-up screens were assayed at 11-point dilutions. Cells were incubated for 48 hours, followed by addition of 3 uL of CellTiter-Glo (Promega). After a 15min incubation at room temperature, samples were analyzed for luminescence intensity using a ViewLux High-throughput CCD imager equipped with clear filters.
% is set by controls: 0 for no effect and ±100 for the full control effect; potency is the fitted concentration of half-maximal effect.

Question: With O=P1(NCCCl)OCCCN1CCCl (stereo unspecified) as the compound, how does the “activity change, negative = cytotoxicity” value read?
Answer: The value was 5.4%.

Question: For Cn1c(CCCC(=O)O)nc2cc(N(CCCl)CCCl)ccc21, which Potency is on record?
Answer: Its Potency is 4.65 µM (active).

Question: Which Potency does the source give for CC(C)CC(N(C)C)C1(c2ccc(Cl)cc2)CCC1 (stereo unspecified) here?
Answer: The Potency was 23.3 µM (active).

Question: With C[C@@H]1[C@@H](CC(C[C@H]2O[C@@H]3O[C@]4(C)CC[C@@H]5[C@H](C)CC[C@@H]([C@H]2C)[C@@]35OO4)C[S+](=O)([O-])c2ccc(COC(=O)N(C)C)cc2)O[C@@H]2O[C@]3(C)CC[C@H]4[C@H](C)CC[C@@H]1[C@@]24OO3 (stereo partly specified) as the compound, how does the Potency read?
Answer: The Potency was 0.585 µM (active).

Question: Which Potency does the source give for Cc1sc2c(c1C)C(c1ccc(Cl)cc1)=N[C@@H](CC(=O)OC(C)(C)C)c1nnc(C)n1-2 here?
Answer: The Potency was 0.827 µM (active).

Question: With N[C@@H](Cc1ccc(N(CCCl)CCCl)cc1)C(=O)O as the compound, how does the Potency read?
Answer: The Potency was 9.27 µM (active).

Question: For O=c1[nH]c2ccccc2n1CCCN1CCC(n2c(=O)[nH]c3cc(Cl)ccc32)CC1, which Potency is on record?
Answer: The Potency was 3.29 µM (active).

Question: For C[C@H]1O[C@@H](O[C@H]2[C@@H](O)C[C@H](O[C@H]3[C@@H](O)C[C@H](O[C@H]4CC[C@@]5(C)[C@H](CC[C@@H]6[C@@H]5CC[C@]5(C)[C@@H](C7=CC(=O)OC7)CC[C@]65O)C4)O[C@@H]3C)O[C@@H]2C)C[C@H](O)[C@@H]1O, which Potency is on record?
Answer: Its Potency is 0.0827 µM (active).

Question: Which Potency does the source give for C=C(C)[C@H]1Cc2c(ccc3c2O[C@@H]2COc4cc(OC)c(OC)cc4[C@@H]2C3=O)O1 here?
Answer: The Potency was 0.329 µM (active).

Question: Which Potency does the source give for C[C@@H]1O[C@@H](O[C@H]2C[C@@H](O)[C@]3(CO)[C@H]4[C@H](O)C[C@]5(C)[C@@H](C6=CC(=O)OC6)CC[C@]5(O)[C@@H]4CC[C@]3(O)C2)[C@H](O)[C@H](O)[C@H]1O here?
Answer: Its Potency is 92.8 nM (active) and 165 nM (active).

Question: Which Potency does the source give for C[C@@H]1[C@@H](C(=O)C[C@H]2O[C@@H]3O[C@]4(C)CC[C@@H]5[C@H](C)CC[C@@H]([C@H]2C)[C@@]35OO4)O[C@@H]2O[C@]3(C)CC[C@H]4[C@H](C)CC[C@@H]1[C@@]24OO3 here?
Answer: Its Potency is 9.27 µM (active).

Reference: PubChem BioAssay (NCATS)
